Compounds with a hit are over-represented: about 2.8% of the library has one in this group of screens.
SIRT5 inh: blocks human SIRT5 desuccinylation of peptide; inhibition, % at 15 µM; AID 652115; Q9NXA8; Purified SirT5, succinyl-peptide AMC, trypsin-coupled fluorescence; 330,000 tested, 1.1% active; in the data active means inhibition above about 15%
PglD inh: PglD (C. jejuni) enzyme inhibition | purified PglD enzyme, DTNB colorimetric CoA detection | inhibition, % at 12.5 µM | 360,000 tested, 0.098% active | AID 602405; in the data active means inhibition above about 16%, passing the limit was not always enough
dFosB activator: enhances mouse delta FosB homodimer DNA binding | P13346 | purified delta FosB, TAMRA-CDK5 oligo fluorescence polarization; percent of positive-control signal above neutral wells | activation, % at 25 µM | 340,000 tested, 0.99% active | AID 493131;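 active means mean activation above about 17%, with every replicate also reaching it, limit read from the data, passing the limit was not always enough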
PvdQ inh: P. aeruginosa PvdQ acylase inhibition. 340,000 tested, 0.063% active. inhibition, % at 10 µM. purified PvdQ acylase, fluorescence plate reader; in the data active means inhibition above about 30%, passing the limit was not always enough;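 further: 0% = vehicle neutral wells and 100% = reference inhibitor wells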
CDK5 inh: inhibitors of human CDK5/p35 kinase | Recombinant CDK5/p35, ADP-Glo luminescence, 60 min | 330,000 tested, 0.01% active | AID 488839 | inhibition, % at 10 µM;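 active means highest replicate inhibition of at least 50% and at least 75% of replicates reaching 50%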;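 further: plate controls were DMSO neutral control for no effect and GW8510 at 10 µM for full effect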
Target sequence (Q00535 whole entry, looked up): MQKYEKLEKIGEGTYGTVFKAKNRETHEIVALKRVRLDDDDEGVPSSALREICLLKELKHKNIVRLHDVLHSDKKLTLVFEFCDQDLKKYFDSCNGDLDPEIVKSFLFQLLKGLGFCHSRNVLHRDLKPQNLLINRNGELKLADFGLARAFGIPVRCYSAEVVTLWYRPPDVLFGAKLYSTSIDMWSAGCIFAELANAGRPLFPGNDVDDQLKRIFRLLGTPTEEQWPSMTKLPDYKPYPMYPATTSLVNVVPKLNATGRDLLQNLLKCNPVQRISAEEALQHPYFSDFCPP
Target sequence (Q15078 whole entry, looked up): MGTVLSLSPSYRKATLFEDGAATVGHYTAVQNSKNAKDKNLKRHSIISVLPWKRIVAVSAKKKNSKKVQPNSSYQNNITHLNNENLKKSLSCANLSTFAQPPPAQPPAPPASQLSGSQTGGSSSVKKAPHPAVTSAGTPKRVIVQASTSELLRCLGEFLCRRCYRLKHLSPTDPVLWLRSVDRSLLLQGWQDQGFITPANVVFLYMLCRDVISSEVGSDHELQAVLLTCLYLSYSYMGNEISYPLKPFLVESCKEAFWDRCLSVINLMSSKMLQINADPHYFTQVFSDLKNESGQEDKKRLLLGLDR
FGF22 binding-1: shifts melting point of recombinant human FGF22; Q9HCT0; recombinant FGF22 thermal shift, SYPRO orange fluorescence; percent of sucrose octasulfate shift, DMSO zero; activity (Tm shift, normalised), % at 9.99 µM; 340,000 tested, 1.5% active; AID 651658;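 active means mean Tm shift, scaled 0 neutral to 100 positive control, at about 1.3% or above, every replicate too, limit read from the data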
FGF22 binding-2: binds human FGF22 shifting its melting temperature | thermal shift activity, °C (ΔTm) at 38 µM | 1,000 tested, 2% active | shares compounds with FGF22 binding-1 | recombinant FGF22 thermal shift, SYPRO orange fluorescence;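 active means fitted rise in melting shift crosses a set limit at or below the top valid dose tested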
SYPRO no-protein: counter-screen for FGF22 binders: compound-only thermal shift, no protein; shares compounds with FGF22 binding-1; compound-only SYPRO orange thermal shift counter-screen; AC50, µM (doses to about 38 µM); 1,000 tested, 2% active; AID 743019;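 active means rising signal whose fitted curve reaches the 0.54 level within the top valid dose, showing a melting point, actives reach about 13 µM in these data; inactive means the rest, including activity in the opposite direction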; further: value is where the raw curve crosses a fixed level and not half-maximal
* = called active by the depositor; i = inactive; x = not tested or not shown; [ ] = another dose, or the depositor's remark.

SMILES	SIRT5 inh	PglD inh	dFosB activator	PvdQ inh	CDK5 inh	FGF22 binding-1	FGF22 binding-2	SYPRO no-protein
C[C@@H]1CN([C@H](C)CO)C(=O)c2cc(NS(=O)(=O)c3ccccc3)ccc2O[C@H]1CN(C)S(=O)(=O)c1ccccc1	4	-2	x	x	x	-1	x	x
O=C(COC(=O)Cc1ccc(S(=O)(=O)N2CCCCC2)s1)Nc1ccc2c(c1)OCO2	x	-5	-5	-20	2	x	x	x
O=[N+]([O-])c1ccc(Nc2ccccc2)nc1	3	x	1	0	2	1.4*	-0.016	i
O=C(COc1ccc(S(=O)(=O)Nc2ccccc2)cc1)NCc1ccncc1	-2	x	1	-13	-1	14*	0.21	i
C[C@H](CO)N1C[C@H](C)[C@@H](CN(C)C(=O)Nc2cccc3ccccc23)Oc2ccc(NC(=O)c3ccncc3)cc2C1=O	-2	-4	x	x	x	0	x	x
Cn1c(=O)c2c(-c3ccccc3)n(-c3cc([N+](=O)[O-])ccc3O)cc2n(C)c1=O	3	x	x	x	x	1.4*	-0.13	i
O=C(Cc1ccccn1)N[C@@H]1C=C[C@@H](CC(=O)N2CCCCC2)O[C@H]1CO	1	8	x	x	x	0	x	x
O=C(C[C@@H]1CC[C@H]2[C@@H](COC[C@@H](O)CN2Cc2cccc(C(F)(F)F)c2)O1)NCc1ccncc1	-1	-1	x	x	x	14*	0.001	i
O=C(NCC[C@@H]1CC[C@H](NC(=O)C2CCOCC2)[C@H](CO)O1)Nc1ccc(Cl)cc1	0	7	x	x	x	1.4*	0.011[42 µM]	i
COc1ccc([C@@H](OC(=O)Nc2ccc(SC)cc2)[C@@H](CCO)OC)cc1O	0	-2	x	x	x	-1	x	x
O=[N+]([O-])c1ccc(N2CCN(c3ccc(F)cc3)CC2)cc1	-2	-3	-3	11	1	0	x	x
C[C@@H]1CN([C@@H](C)CO)C(=O)c2cccc(NC(=O)C3CC3)c2O[C@H]1CN(C)Cc1ccncc1	2	-1	x	x	x	1.2*	0.096	i
C[C@@H]1CN([C@@H](C)CO)C(=O)c2cc(NC(=O)CCC(F)(F)F)ccc2O[C@H]1CN(C)Cc1ccncc1	x	40	x	x	x	x	x	x
CC(C)(c1cc(Cl)c(O)c(CN2CCOCC2)c1)c1cc(Cl)c(O)c(CN2CCOCC2)c1	x	4	-7	-11	-1	0	x	x
COc1ccc(S(=O)(=O)N(C)C[C@@H]2Oc3ccc(NC(=O)CCCN(C)C)cc3CC(=O)N([C@H](C)CO)C[C@@H]2C)cc1	3	x	x	x	x	0	x	x
COCC(=O)NC[C@H]1[C@H](c2ccc(C3=CCCC3)cc2)[C@@H](CO)N1C(C)=O	-1	-2	x	x	x	1.3*	-0.058[42 µM]	i
CC(C)CC1NC(=O)N(CC(=O)Nc2ccccc2-c2ccccc2)C1=O (configuration not stated)	7	x	-5	-10	-1	0	x	x
COC(=O)C1SCC2C(=O)N(Cc3cccc(C)c3)CC(=O)N21 (configuration not stated)	-1	-27	-6	-6	-1	0	x	x
O=C(Nc1cc(Cl)cc(Cl)c1)N[C@H]1CC[C@H](CCNS(=O)(=O)c2cccc(F)c2)O[C@@H]1CO	2	2	x	x	x	2.4*	0.13[42 µM]	i
CO[C@@H]1CN(C)C(=O)c2cc(NC(=O)c3ccc4c(c3)OCO4)ccc2OC[C@H](C)N(CCC(F)(F)F)C[C@@H]1C	x	2	x	x	x	0	x	x
CO[C@H]1CN(C)C(=O)c2cc(NC(=O)CC(F)(F)F)ccc2OC[C@@H](C)N(C(C)=O)C[C@H]1C	-2	x	x	x	x	23*	0.12[42 µM]	i
CCCOC(=O)c1ccc(Oc2cn[nH]c2-c2ccc(O)cc2O)cc1	4	x	-1	-3	-3	1.5*	0.4	i
COCC(=O)Nc1ccc2c(c1)OC[C@H](C)N(C(=O)C1CCCC1)C[C@H](C)[C@@H](OC)CN(C)C2=O	x	1	x	x	x	x	x	x
O=C(CNC(=O)c1cccc(Br)c1)N/N=C/c1cccs1	-3	-18	1	6	-1	0	x	x
COc1ccc(OC(C)C(=O)N(C)Cc2nc(-c3cccc(C)c3)no2)cc1 (configuration not stated)	0	-2	-6	-13	-1	1.6*	-0.051	i
SMILES	SIRT5 inh	PglD inh	dFosB activator	PvdQ inh	CDK5 inh	FGF22 binding-1	FGF22 binding-2	SYPRO no-protein
COc1cccc(-c2ccc3c(c2)[C@@H]2[C@@H](CCN2C(=O)C2CCOCC2)[C@H](CO)N3)c1	-2	3	x	x	x	0	x	x
CSc1nc2nc(Cl)c(Cl)nc2[nH]1	x	3	x	x	x	1.4*	0.039	i
C[C@@H]1CCCCO[C@H](CN(C)C(=O)Nc2ccc3c(c2)OCO3)[C@@H](C)CN([C@@H](C)CO)C(=O)c2cc(NS(=O)(=O)c3cccs3)ccc2O1	2	-1	x	x	x	0	x	x
Cn1ncc2c(Nc3ccc(O)cc3)nc(Cl)nc21	3	-4	-6	-10	0	26*	-0.002	i
C[C@@H]1CCCCO[C@H](CN(C)S(=O)(=O)c2ccccc2)[C@H](C)CN([C@H](C)CO)C(=O)c2cc(NC(=O)Nc3cccc4ccccc34)ccc2O1	-3	4	x	x	x	0	x	x
CNC[C@H]1Oc2ccc(NS(=O)(=O)c3ccc(Cl)cc3)cc2CC(=O)N([C@@H](C)CO)C[C@@H]1C	-3	-1	x	x	x	0	x	x
Cc1ccc(-c2ccc3c(c2)O[C@H](CN(C)C(=O)CN(C)C)[C@@H](C)CN([C@H](C)CO)S3(=O)=O)cc1	2	-4	x	x	x	0	x	x
CCS(=O)(=O)N1CC(=O)N2[C@H](CO)[C@@H](c3ccc(-c4ccccc4F)cc3)[C@H]2C1	6	x	x	x	x	0	x	x
C[C@@H]1CN([C@@H](C)CO)C(=O)c2cccc(NC(=O)c3ccc(-c4nccs4)cc3)c2O[C@@H]1CN(C)C	0	2	x	x	x	5.0*	0.098	i
O=C(C[C@H]1CC[C@H](NC(=O)Nc2cc(F)ccc2F)[C@@H](CO)O1)Nc1ccc(-c2ccccc2)cc1	-2	3	x	x	x	1.6*	0.078[42 µM]	i
O=C(Nc1cc(F)ccc1F)N1CC(=O)N2[C@@H](CO)[C@H](c3ccc(C#CC4CCCC4)cc3)[C@@H]2C1	0	x	x	x	x	-1	x	x
NC(=NCCc1c[nH]c2ccccc12)NS(=O)(=O)c1ccc(F)cc1	-4	x	-8	-1	2	2.7*	0.088	i
CO[C@H]1CN(C)C(=O)c2cc(NC(=O)c3ccc4c(c3)OCO4)ccc2OC[C@@H](C)N(CC2CC2)C[C@H]1C	-1	-1	x	x	x	-1	x	x
Cc1ccc(NC(=O)c2ccc(Cl)c(S(=O)(=O)NCC3CCCO3)c2)c(O)c1 (configuration not stated)	2	3	-11	7	1	30*	0.18	i

High-throughput results as filed in PubChem.
